Results on 15 compounds are retold here after PubChem BioAssay (NCATS).

Test [1] can be described thus: Primary qHTS for inhibitors of nuclear receptor binding SET domain protein 2 (NSD2) in an isogenic RCH-ACV NSD2 p.E1099K mutant (9B) (AID 1645876). Further: potency means the concentration at half of the fitted maximal effect; nearly all actives have a fitted effect of over 70% in size. In general terms: qHTS replaces the single test concentration by a dilution series.
Test [2] can be described thus: Primary qHTS for inhibitors of nuclear receptor binding SET domain protein 2 (NSD2) in an RCH-ACV wild type WT cells (2C) (AID 1645877). Further: potency means the concentration at half of the fitted maximal effect; nearly all actives have a fitted effect of over 70% in size.
In test [3] the target is Glutathione peroxidase 1 (Homo sapiens) (UniProt P07203). As to the kind of experiment: Primary qHTS Assay for Inhibitors of Recombinant Selenoprotein Glutathione Peroxidase 1 (GPX1) (AID 1845191). Further: nearly all actives have a fitted effect of over 65% in size. The method in brief:
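GPX1 10 nM, GR 100 nM, GSH 1 mM, NADPH 0.5 mM, CHP 0.5 mM (final). 30-min cpd preincubation, RT. Ex340/Em450 read t=0, t=15 min.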

The target in test [4] is Cytochrome P450 2C9 (Homo sapiens) (UniProt P11712). As to the kind of experiment: qHTS Assay for Inhibitors and Substrates of Cytochrome P450 2C9 (AID 883). Further: potency means the concentration at half of the fitted maximal effect; nearly all actives have a fitted effect of over 60% in size. The procedure, abridged: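 Human CYP2C9 (10nM) hydroxylated Luciferin-H (100uM, at its KM) to luciferin in 25mM KPO4. Compound was preincubated 10 min at 37C, then NADPH regeneration started a 60 min reaction at 37C. Luminescence was read after detection reagent, normalized to 57uM sulphaphenazole.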

A short description of test [5]: qHTS Assay for Identification of Small Molecule Agonists for Thrombopoietin (TPO) Signaling Pathway (AID 917). The procedure, abridged:
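Cell-based luciferase reporter screen. Mouse Ba/F3 line stably expressing human TPO receptor; IL-3 removed overnight before plating. Co-treatment with compound and EC50 TPO (26 pM), 24 hrs at 37 C, then luminescence.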

In test [6] the target is Muscarinic acetylcholine receptor M1 (Rattus norvegicus) (UniProt P08482). As to the kind of experiment: qHTS Assay for Antagonists of Acetylcholine Muscarinic M1 Receptor: Kinetic Measurement of Intracellular Calcium Response (AID 943).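 Further: Fluo-4 calcium signal as peak divided by basal fluorescence over 4 min; series mostly up to about 35 µM; nearly all actives have a fitted effect of over 75% in size.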 The method in brief:
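Antagonism is measured as inhibition of the carbachol-evoked calcium rise in CHO cells transfected with rat M1. Cells are dye-loaded, exposed to compound for 10 min, then stimulated with 100 nM carbachol (EC80).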

For test [7] the target is unchanged. In words: qHTS Assay for Antagonists of Acetylcholine Muscarinic M1 Receptor: Measurement of IP-One Response (AID 944). Further: nearly all actives have a fitted effect of over 75% in size. The method in brief:
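Antagonist mode with rat M1 receptor transfected into CHO cells. Compound is added first for 10 min, carbachol at its EC80 follows for 30 min, and lysis reagents then allow TR-FRET detection of accumulated IP1.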

For test [8], the target named is Alpha-galactosidase A (Homo sapiens) (UniProt P06280). As to the kind of experiment: Counterscreen for Glucocerebrosidase Inhibitors: qHTS Assay for Human alpha-Galactosidase at pH 4.5 (AID 992). The method in brief:
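Steps: enzyme (2 nM final), then compound across 0.7 nM to 77 uM, then 80 uM fluorogenic galactopyranoside substrate; incubate 20 min at room temperature; quench at pH 10; measure fluorescence at 365/440 nm.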
(In general: The purpose of a counterscreen is to sort out artefacts and off-target activity.)

Test [9] deals with Rap guanine nucleotide exchange factor 3 (Homo sapiens) (UniProt O95398). In words: Confirmatory qHTS for agonist of cAMP-regulated guanine nucleotide exchange factor 3 (EPAC1) (AID 1645881).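 Further: EPAC1 catalysed release of BODIPY-GDP from Rap1B seen as fluorescence loss; nearly all actives have a fitted effect of over 75% in size.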
The target of test [10] is Rap guanine nucleotide exchange factor 4 (Homo sapiens) (UniProt Q8WZA2). In words: Confirmatory qHTS for agonist of cAMP-regulated guanine nucleotide exchange factor 4 (EPAC2) (AID 1645884).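 Further: nucleotide exchange releases bodipy-GDP from Rap1 and this lowers its fluorescence; nearly all actives have a fitted effect of over 65% in size.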
Test [11] has the same target. In words: Confirmatory qHTS for antagonist of cAMP-regulated guanine nucleotide exchange factor 4 (EPAC2) (AID 1645885). Further: nearly all actives have a fitted effect of over 25% in size. Further: potency means the concentration at half of the fitted maximal effect.
For test [12], the target named is Guanine nucleotide-binding protein G(i) subunit alpha-1 (Homo sapiens) (UniProt P63096). In words: qHTS Assay for Inhibitors of RGS12 GoLoco Motif Activity (Green Fluorophore) (AID 879).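 Further: negative values mean loss of peptide binding seen as reduced polarization.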 The procedure, abridged: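 A drop in FITC polarization marked displacement of the FITC-tagged RGS12 GoLoco peptide (10 nM) from Gαi1 (50 nM). Compounds were incubated 10 min at room temperature in Tris pH 7.5 buffer containing 150 mM NaCl, 0.1 mM GDP and 0.05% NP40; unlabeled peptide titration served as control.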

The target of test [13] is Rap guanine nucleotide exchange factor 3 (Homo sapiens) (UniProt O95398). As to the kind of experiment: Confirmatory qHTS for antagonist of cAMP-regulated guanine nucleotide exchange factor 3 (EPAC1) (AID 1645880). Further: nearly all actives have a fitted effect of over 55% in size. The procedure, abridged: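 Released BODIPY-GDP fluoresces less than Rap1-bound BODIPY-GDP; the signal is followed at 480/540 nm at 5-min intervals over 30 min, after 5 min at room temperature. Reactions contain 100 nM EPAC1, 250 nM RAP1B-BODIPY-GDP and 50 uM GDP; results are normalized to ATA and DMSO.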

The target in test [14] is Cytochrome P450 2D6 (Homo sapiens) (UniProt P10635). In words: Cytochrome P450 family 2 subfamily D member 6 (CYP2D6) small molecule antagonists: luciferase biochemical (cell-free) qHTS assay (AID 1645840; active means well fitted curve in the direction sought with a large enough effect in the repeat runs; an effect the other way counts as inactive or inconclusive; further: nearly all actives have a fitted effect of over 55% in size; further: potency means the concentration at half of the fitted maximal effect). The procedure, abridged: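 P450-Glo CYP2D6 system: proluciferin substrate converted by enzyme to luciferin, read by luminescence proportional to activity. Enzyme-substrate mix with compound 10 min at room temperature, then NADPH regeneration 1 h before detection reagent.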

For test [15], the target named is Cytochrome P450 2C9 (Homo sapiens) (UniProt P11712). As to the kind of experiment: Cytochrome P450 family 2 subfamily C member 9 (CYP2C9) small molecule antagonists: luciferase biochemical (cell-free) qHTS assay (AID 1645842; active means well fitted curve in the direction sought with a large enough effect in the repeat runs; an effect the other way counts as inactive or inconclusive; further: series mostly up to about 57 µM; nearly all actives have a fitted effect of over 55% in size). The procedure, abridged: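 P450-Glo CYP2C9 system: proluciferin substrate with enzyme in mix containing 0.4% BSA, 10 min at room temperature, then NADPH regeneration solution added and incubated 1 h at 37C. Detection reagent stopped reaction; luminescence read after 20 min as RLU.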

Test [16] can be described thus: Confirmation and Secondary Assay for Modulators of Hemoglobin Beta Chain Splicing at IVS2 654 locus (AID 910).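 Further: per-well total GFP intensity by laser scanning cytometry after 2-day treatment.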 The method in brief: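 HeLa cells stably carrying EGFP interrupted by mutant beta-globin IVS2-654 intron (CMV-driven) were treated with compound for 2 days at 37C; corrected splicing was scored as total peak GFP intensity per well (488 nm excitation, 500-520 nm emission).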

The nature of test [17]: Confirmation and Secondary Assay for Modulators of Hemoglobin Beta Chain Splicing at IVS2 705 locus (AID 930).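 Further: HeLa cells stably expressing the EGFP-705 splicing reporter; GFP fluorescence per well restored by corrected splicing of the IVS2-705 intron in EGFP; series mostly up to about 46 µM.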 The method in brief: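 First, HeLa EGFP-705 cells are seeded at 500/well in Optimem with 2% FCS and left overnight. Next, compound or DMSO is added for 2 days. Finally wells are laser-scanned and total peak GFP intensity scored.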
The target in test [18] is DNA repair nuclease/redox regulator APEX1 (Homo sapiens) (UniProt P27695). In words: qHTS Validation Assay for Inhibitors of the Human Apurinic/apyrimidinic Endonuclease 1 (APE1) (AID 1705;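 further: TAMRA fluorescence gain over two minutes as APE1 cuts a quenched THF abasic duplex; series mostly up to about 57 µM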). The procedure, abridged:
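qHTS, 1536-well. APE1 + cpd 15 min RT → 50 nM TAMRA/BHQ-2 THF-abasic dsDNA substrate → kinetic fluorescence, 3 reads/60 s; delta(read3−read1) = reaction progress. No-enzyme buffer = negative control.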

A short description of test [19]: Counterscreen for APE1 Inhibitors: Fluorescent Dye Displacement Validation Assay (AID 1707). The procedure, abridged: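 Reaction mixture of 250 nM Thiazole Orange and 50 nM double-stranded abasic-site DNA was dispensed, compounds were pin-transferred, and fluorescence was read at endpoint (480 nm ex, 540 nm em). Reduced fluorescence indicated dye displacement by DNA binding.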

The nature of test [20]: qHTS for differential inhibitors of proliferation of Plasmodium falciparum line W2 (AID 1883).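 Further: parasites grown with compound for 72 h before lysis and staining.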 As to conditions: Potency: Plasmodium falciparum W2 proliferation inhibition.

Several values for one entry are separate records, joined by “and”; a condition that tells them apart may be missing. Identical values can stand only once. Inconclusive results are not listed. Activity calls are given as the source filed them. Unless noted, the call rests on the fitted dose curve; in most records, active means well fitted curve in the direction sought with a large enough effect; inconclusive means small, poorly fitted or top-dose-only effect, or another doubt; inactive means no such curve, though single readings can be large; an effect the other way counts as inactive or inconclusive.

Sequence of Rap guanine nucleotide exchange factor 3 (Homo sapiens) (O95398 whole entry, looked up): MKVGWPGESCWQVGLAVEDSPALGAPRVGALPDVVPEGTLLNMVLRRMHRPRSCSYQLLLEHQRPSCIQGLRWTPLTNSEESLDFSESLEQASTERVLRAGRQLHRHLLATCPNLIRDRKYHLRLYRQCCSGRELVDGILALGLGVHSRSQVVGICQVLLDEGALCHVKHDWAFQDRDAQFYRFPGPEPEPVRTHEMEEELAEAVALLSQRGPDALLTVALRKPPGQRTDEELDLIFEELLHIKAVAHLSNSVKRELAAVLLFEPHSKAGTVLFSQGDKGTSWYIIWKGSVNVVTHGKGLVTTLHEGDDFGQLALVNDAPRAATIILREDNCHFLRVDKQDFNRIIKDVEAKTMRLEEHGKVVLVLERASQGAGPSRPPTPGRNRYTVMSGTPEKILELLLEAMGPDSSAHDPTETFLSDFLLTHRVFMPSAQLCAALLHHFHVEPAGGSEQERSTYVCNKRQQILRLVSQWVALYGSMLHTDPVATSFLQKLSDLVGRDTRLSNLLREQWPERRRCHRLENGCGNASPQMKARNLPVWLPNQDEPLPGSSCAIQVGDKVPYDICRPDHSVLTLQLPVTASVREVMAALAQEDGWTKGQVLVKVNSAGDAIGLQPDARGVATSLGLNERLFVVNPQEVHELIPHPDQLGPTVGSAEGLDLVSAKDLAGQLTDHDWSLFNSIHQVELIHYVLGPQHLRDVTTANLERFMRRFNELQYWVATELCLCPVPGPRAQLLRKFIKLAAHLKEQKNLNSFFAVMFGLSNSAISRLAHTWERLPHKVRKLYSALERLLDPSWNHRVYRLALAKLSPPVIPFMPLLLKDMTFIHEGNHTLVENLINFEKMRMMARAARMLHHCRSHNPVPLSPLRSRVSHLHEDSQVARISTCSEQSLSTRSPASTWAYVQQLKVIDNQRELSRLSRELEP
Sequence of Cytochrome P450 2C9 (Homo sapiens) (P11712 whole entry, looked up): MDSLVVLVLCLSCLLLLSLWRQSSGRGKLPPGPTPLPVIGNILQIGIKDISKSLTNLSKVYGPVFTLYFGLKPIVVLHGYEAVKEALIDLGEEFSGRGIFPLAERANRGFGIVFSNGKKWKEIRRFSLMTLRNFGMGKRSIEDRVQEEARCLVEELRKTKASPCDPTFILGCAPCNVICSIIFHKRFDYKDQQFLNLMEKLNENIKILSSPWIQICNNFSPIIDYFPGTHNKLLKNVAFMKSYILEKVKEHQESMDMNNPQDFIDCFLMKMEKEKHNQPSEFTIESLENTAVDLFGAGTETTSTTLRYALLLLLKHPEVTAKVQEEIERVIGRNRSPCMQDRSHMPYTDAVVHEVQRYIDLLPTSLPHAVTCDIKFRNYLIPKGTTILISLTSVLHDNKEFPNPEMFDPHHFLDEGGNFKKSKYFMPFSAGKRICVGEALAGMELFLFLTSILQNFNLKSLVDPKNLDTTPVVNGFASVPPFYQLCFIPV
Sequence of Guanine nucleotide-binding protein G(i) subunit alpha-1 (Homo sapiens) (P63096 whole entry, looked up): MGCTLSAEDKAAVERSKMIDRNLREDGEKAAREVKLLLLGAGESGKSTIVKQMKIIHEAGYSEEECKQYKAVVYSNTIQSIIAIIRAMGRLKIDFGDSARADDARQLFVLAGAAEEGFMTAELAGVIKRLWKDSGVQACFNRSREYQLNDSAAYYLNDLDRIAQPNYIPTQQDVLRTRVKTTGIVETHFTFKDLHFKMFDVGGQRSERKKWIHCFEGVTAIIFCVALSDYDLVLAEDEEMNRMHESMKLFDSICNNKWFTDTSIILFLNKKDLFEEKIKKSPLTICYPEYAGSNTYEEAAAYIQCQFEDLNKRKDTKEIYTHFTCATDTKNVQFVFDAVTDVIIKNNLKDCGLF
Sequence of Alpha-galactosidase A (Homo sapiens) (P06280 whole entry, looked up): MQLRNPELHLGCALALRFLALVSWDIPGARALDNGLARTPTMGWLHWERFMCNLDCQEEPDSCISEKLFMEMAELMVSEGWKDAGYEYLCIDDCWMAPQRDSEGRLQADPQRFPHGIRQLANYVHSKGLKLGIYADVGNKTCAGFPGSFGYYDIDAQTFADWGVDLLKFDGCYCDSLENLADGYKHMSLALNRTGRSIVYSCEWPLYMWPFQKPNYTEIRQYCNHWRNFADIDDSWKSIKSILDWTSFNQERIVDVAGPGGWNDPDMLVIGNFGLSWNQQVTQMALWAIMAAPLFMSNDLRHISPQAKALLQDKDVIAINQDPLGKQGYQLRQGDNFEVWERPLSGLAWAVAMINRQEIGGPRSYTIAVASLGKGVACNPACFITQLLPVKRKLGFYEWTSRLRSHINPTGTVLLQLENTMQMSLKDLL
Sequence of Muscarinic acetylcholine receptor M1 (Rattus norvegicus) (P08482 whole entry, looked up): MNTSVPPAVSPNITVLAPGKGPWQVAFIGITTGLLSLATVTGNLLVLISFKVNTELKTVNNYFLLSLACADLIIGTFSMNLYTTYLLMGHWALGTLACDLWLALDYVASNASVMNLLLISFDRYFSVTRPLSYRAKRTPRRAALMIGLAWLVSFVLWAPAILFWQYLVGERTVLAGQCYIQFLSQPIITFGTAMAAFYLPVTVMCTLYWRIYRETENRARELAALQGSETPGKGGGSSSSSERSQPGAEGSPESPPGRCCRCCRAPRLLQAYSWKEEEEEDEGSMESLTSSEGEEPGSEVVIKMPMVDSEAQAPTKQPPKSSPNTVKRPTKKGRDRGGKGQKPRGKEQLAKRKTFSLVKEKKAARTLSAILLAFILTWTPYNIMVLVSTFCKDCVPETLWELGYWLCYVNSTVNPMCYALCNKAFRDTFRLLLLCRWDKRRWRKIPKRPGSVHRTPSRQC
Sequence of Rap guanine nucleotide exchange factor 4 (Homo sapiens) (Q8WZA2 whole entry, looked up): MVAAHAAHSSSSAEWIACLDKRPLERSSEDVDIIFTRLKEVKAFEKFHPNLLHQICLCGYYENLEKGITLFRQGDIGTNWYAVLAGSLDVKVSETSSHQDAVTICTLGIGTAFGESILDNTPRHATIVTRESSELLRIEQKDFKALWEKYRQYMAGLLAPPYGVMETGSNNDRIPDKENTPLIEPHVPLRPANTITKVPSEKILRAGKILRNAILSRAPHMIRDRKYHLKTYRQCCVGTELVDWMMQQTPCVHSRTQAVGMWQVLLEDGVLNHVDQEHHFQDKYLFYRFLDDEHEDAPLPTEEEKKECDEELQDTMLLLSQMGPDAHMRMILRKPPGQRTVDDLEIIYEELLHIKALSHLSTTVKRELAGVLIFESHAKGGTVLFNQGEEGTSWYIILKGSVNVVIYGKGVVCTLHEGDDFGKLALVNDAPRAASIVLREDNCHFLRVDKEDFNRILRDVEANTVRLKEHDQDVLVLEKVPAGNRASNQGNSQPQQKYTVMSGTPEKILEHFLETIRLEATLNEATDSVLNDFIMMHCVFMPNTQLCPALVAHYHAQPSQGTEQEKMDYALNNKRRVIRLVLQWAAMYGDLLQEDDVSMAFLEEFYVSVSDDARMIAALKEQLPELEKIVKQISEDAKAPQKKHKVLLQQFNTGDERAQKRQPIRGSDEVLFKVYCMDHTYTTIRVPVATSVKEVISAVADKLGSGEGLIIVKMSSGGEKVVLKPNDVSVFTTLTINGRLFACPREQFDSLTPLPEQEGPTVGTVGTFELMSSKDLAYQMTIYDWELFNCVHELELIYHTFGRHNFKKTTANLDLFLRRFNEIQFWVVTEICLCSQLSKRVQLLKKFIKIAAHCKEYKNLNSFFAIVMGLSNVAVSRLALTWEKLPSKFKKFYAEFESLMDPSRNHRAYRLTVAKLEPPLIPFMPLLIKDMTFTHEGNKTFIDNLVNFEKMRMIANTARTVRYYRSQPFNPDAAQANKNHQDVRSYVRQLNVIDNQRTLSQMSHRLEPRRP
Sequence of Glutathione peroxidase 1 (Homo sapiens) (P07203 whole entry, looked up): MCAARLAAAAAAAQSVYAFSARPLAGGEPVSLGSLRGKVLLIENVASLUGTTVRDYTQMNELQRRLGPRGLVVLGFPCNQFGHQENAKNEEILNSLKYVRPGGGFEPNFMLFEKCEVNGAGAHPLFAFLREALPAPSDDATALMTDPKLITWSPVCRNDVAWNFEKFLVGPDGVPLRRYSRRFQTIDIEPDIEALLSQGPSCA
Sequence of Cytochrome P450 2D6 (Homo sapiens) (P10635 whole entry, looked up): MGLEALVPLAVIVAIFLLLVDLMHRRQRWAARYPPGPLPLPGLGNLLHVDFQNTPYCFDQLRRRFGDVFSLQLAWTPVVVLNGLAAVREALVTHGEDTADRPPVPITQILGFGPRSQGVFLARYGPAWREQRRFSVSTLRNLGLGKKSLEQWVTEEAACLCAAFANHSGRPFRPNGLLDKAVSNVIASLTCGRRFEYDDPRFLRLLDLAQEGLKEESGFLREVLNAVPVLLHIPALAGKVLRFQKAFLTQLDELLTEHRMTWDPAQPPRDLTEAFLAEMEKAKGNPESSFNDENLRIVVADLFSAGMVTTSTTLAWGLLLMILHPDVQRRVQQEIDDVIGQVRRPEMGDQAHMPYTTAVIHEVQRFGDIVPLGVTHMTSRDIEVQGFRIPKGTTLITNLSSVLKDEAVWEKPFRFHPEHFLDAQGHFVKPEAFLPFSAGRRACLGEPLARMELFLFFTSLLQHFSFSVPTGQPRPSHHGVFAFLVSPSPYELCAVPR
Sequence of DNA repair nuclease/redox regulator APEX1 (Homo sapiens) (P27695 whole entry, looked up): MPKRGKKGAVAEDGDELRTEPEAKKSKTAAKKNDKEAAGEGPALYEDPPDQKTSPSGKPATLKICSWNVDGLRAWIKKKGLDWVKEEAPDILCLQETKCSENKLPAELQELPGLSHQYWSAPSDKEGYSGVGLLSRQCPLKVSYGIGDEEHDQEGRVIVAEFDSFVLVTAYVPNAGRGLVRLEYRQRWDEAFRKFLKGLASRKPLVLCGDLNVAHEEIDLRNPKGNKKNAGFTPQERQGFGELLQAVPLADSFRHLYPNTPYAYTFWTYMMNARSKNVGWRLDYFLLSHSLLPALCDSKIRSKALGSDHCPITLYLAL

In the case of `CC(C)(C)n1nc(-c2ccc(Cl)cc2)c2c(N)ncnc21`, the Potency is 8.2 µM (active) in test [1] and 16.4 µM (active) in test [2]. Also, in test [3], the Potency result was “inactive”.

On to `CCN(CC)CC1CCN(c2ncc3ncnc(Nc4ccc(F)c(Cl)c4)c3n2)CC1`, for which the Potency in [1] is 9.2 µM (active); in test [2] it was 16.4 µM (active). Moreover, the Potency result in [3] is “inactive”.

In the case of `COC(=O)C1=C(C)NC(C)=C([N+](=O)[O-])[C@H]1c1ccccc1C(F)(F)F`, the Potency in test [4] is 15.8 µM (active) and 2 µM (active); in test [11] it was 39.3 µM (active). Moreover, the Potency result in test [5], in test [6] and in test [7] was “inactive” each time. The compound was called inactive in [8], in test [9] and in [10].

In the case of `C[C@@H](/C=C\c1cccc(Oc2ccc(F)cc2)c1)N(O)C(N)=O`, the compound was classed as inactive in test [12], in test [8] and in [9]. Moreover, the Potency entry in [5], in test [6], in [7] and in test [13] was “inactive” each time. For the same compound, the Potency in test [11] is 44.1 µM (active).

For `CCn1ccnc1C[C@@H]1COc2ccccc2O1`, the compound was classed as inactive in test [12], in test [9] and in test [10]. In addition, the Potency entry in [5], in test [7] and in test [13] was “inactive” throughout. In [11], the Potency is 17.5 µM (active).

On to `CCOC(=O)[C@@]12C[C@@H]1/C(=N/O)c1ccccc1O2`, for which the compound was classed as inactive in test [12], in test [8], in [9] and in test [10]. Besides, the Potency result in test [5], in test [7], in test [13] and in test [11] was “inactive” in each case.

Turning to `Cc1nccn1CC1CCC2C(C1=O)c1ccccc1N2C` (centres undefined), in test [14], the Potency was 12 µM (active). The Potency result in test [15] is “inactive”.

Turning to `C[C@@]12C(=O)OC(=O)[C@@]1(C)[C@@H]1CC[C@@H]2O1`, the Potency entry in test [13] and in [11] was “inactive” each time. Also, the compound was called inactive in test [9] and in [10].

On to `CC[C@H](C)N(C)C(=O)c1cc2ccccc2c(-c2ccccc2Cl)n1`, for which the Potency result in [5] and in [13] was “inactive” each time. The result in [8], in test [9] and in test [10] was inactive.

As for `CCOC(=O)C1=C(C)NC(C)=C(C(=O)OC)[C@H]1c1cccc([N+](=O)[O-])c1`, the Potency in test [4] is 1.58 µM (active) and 158 nM (active). Moreover, the compound was called inactive in [16], in [17] and in [9]. The Potency result in test [13] was “inactive”.

As for `O=C1CC[C@H](C(=O)O)N1`, the Potency entry in [14] and in test [15] was “inactive” throughout.

For the compound `NC(C(=O)O)c1cc(O)c(Cl)c(O)c1` (centres undefined), the Potency entry in test [13] and in test [11] was “inactive” throughout. Further, the outcome in test [9] and in test [10] was inactive.

Turning to `C[N+](C)(C)CCC(=O)c1cccc2ccccc12`, the compound was called inactive in test [12] and in test [8]. The Potency entry in [6], in [7], in [18], in test [19] and in test [20] was “inactive” in each case.

For the compound `Cc1ccc(-c2nn(C(C)(C)C)c3ncnc(N)c23)cc1`, the results for the Potency in test [1] and in test [2] were 7.31 µM (active) and 11.6 µM (active), respectively. Also, the Potency result in test [3] is “inactive”.

As to `CC[C@H](C)C(=O)O[C@H]1CCC=C2C=C[C@H](C)[C@H](CC[C@@H]3C[C@H](O)CC(=O)O3)[C@H]21`, the Potency entry in test [5] and in test [13] was “inactive” in each case. For the same compound, the compound was classed as inactive in test [8], in [9] and in test [10].
